In PubChem BioAssay:
Records with an inconclusive call do not appear. Activity calls are given as the source filed them.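 The calls were made as follows, unless noted: active = GFP signal, as percent of the solvent control, above the screen mean plus 3 SD, about 149; inconclusive = no reading because the compound's own fluorescence upset strain identification; inactive = the rest.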

Columns and labels:
[1] = rapamycin-like changes in RPL19A-GFP expression – cell-based, S. cerevisiae, multiplex flow cytometry, primary screen (AID 1862; in the data active = percent of DMSO control GFP below about 86%;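 also: lower values mimic rapamycin by blocking the RPL19A rise seen in DMSO cells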); details: S. cerevisiae RPL19A-GFP strain, flow cytometry fluorescence, 3 h; at 10 µM; stronger effect = lower value
[2] = TOR pathway GLN3 branch reporter MEP2-GFP changes – S. cerevisiae, multiplex flow cytometry, primary screen (AID 1867;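 active = GFP response, as percent of the DMSO control, above the screen-wide mean plus 3 SD, about 139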;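 also: median GFP channel fluorescence of barcode-gated MEP2-GFP cells measured by flow cytometry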); details: S. cerevisiae MEP2-GFP strain, 3 h, at 10 µM, stronger effect = higher value, 100% means same as DMSO wells
[3] = TOR pathway RTG branch CIT2 reporter changes – S. cerevisiae, GFP fusion, multiplex flow cytometry, primary screen (AID 1870;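 active = percent response above a set limit, the screen-wide mean plus 3 SD, cut at about 130% in these data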;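 also: barcoded CIT2-GFP strain pooled with four other GFP strains with rapamycin as positive control; median GFP fluorescence per well over plate mean of DMSO wells so 100% = DMSO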); details: S. cerevisiae CIT2-GFP expression, 3 h, at 10 µM, stronger effect = higher value
[4] = TOR pathway LAP4-GFP level changes – S. cerevisiae, multiplex flow cytometry, primary screen (AID 1873); details: S. cerevisiae LAP4-GFP expression, 3 h, at 10 µM, stronger effect = higher value
[5] = yeast AGP1-GFP level changes, GLN3 branch – cell-based, multiplex flow cytometry, S. cerevisiae, primary screen (AID 1887;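 active = GFP signal above the screen-wide mean plus 3 SD, that is over about 124.5% of the solvent control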;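 also: AGP1-GFP fusion strain of S. cerevisiae within a five-strain barcoded multiplex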); details: 3 h, at 10 µM, stronger effect = higher value
[6] = hit retest on RPL19A-GFP reporter strain – cell-based, S. cerevisiae, flow cytometry, cherry picks, mother/daughter gates, confirmation (AID 2270;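 active = GFP response below 50% of the DMSO control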); details: 3 h, at 10 µM, stronger effect = lower value, 100 = same GFP as DMSO wells
[7] = yeast TOR pathway reporter LAP4-GFP change – cell-based, cherry picks, flow cytometry, mother/daughter gates, confirmation (AID 2271;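 active = GFP response above 150% of the DMSO control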;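 also: ratio of sample to DMSO plate mean so 100% equals DMSO level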); details: S. cerevisiae LAP4-GFP strain, 3 h, at 10 µM, stronger effect = higher value, 100 means same as DMSO control
[8] = TOR pathway reporter MEP2-GFP, retest of hits – S. cerevisiae, flow cytometry GFP, cherry picks, confirmation (AID 2272;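 active = GFP response above 150% of the DMSO control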;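 also: ratio of well signal to plate DMSO mean so 100% equals DMSO level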); details: S. cerevisiae MEP2-GFP strain, 3 h, at 10 µM, stronger effect = higher value
[9] = TOR pathway CIT2 reporter hit retest – S. cerevisiae, GFP fusion, cherry picks, mother/daughter gates, confirmation (AID 2274;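 active = GFP response above 150% of the DMSO level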); details: S. cerevisiae CIT2-GFP strain, flow cytometry, 3 h, at 10 µM, stronger effect = higher value
[10] = reduced mouse 2C T cell binding to pMHC/ICAM-1 vesicles – MLPCN validation set, flow cytometry, LFA-1/ICAM-1 modulator project, pilot screen (AID 2523;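 active = response below a set limit, under 55% cells CD8-positive and vesicle-bound, and CD8 cells' 90th-percentile brightness under 279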;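 as to vesicle binding response: mean PE anti-B7-1 fluorescence of CD8+ cells relative to row control; 100% = QL9-loaded vesicles with DMSO vehicle in the same plate row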); details: 2C mouse CD8+ T cells, at 7 µM, stronger effect = lower value; double positive events: measured here: CD8+/vesicle+ event percentage
[11] = target: Integrin beta-1 (Homo sapiens) + Integrin alpha-4 (Homo sapiens) (UniProt P13612+P05556); assay: alpha4beta1 integrin LIBS antibody binding reduction – U937 cells, HUTS-21 mAb, flow cytometry, validation set, VLA-4 allosteric modulator project, pilot screen (AID 2674;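 active = inhibition above 50%, about 3 SD of the validation set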;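 also: antibody binding induced by the VLA-4 ligand LDV present at three times its Kd; 0% = LDV ligand with antibody and no compound and 100% = antibody without LDV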); details: HUTS-21 LIBS mAb binding, at 6.7 µM, stronger effect = higher value, binding induced by LDV ligand
[12] = calorie-restriction mimetic ROS inhibitors, yeast – validation compound set, pilot screen (AID 2706;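 active = superoxide response below 65% of plate, a cut near 3 SD across the whole screen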;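 also: yeast exposed to compound for one week at 30 degrees C before staining; 100% = mean of all compound wells on the same plate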); details: S. cerevisiae aging, superoxide DHE fluorescence; at 10 µM; stronger effect = lower value
[13] = target: Beta-adrenergic receptor kinase 1 (Homo sapiens) (UniProt P25098); assay: GRK2 binders displacing RNA aptamer, biochemical, validation, human GRK2, bead flow cytometry (AID 488806;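 active = aptamer binding inhibition above 30%, about 3 SD of noise from non-fluorescent compounds; inactive = inhibition at or below 30%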); details: bead-bound GRK2, FAM-aptamer displacement, at 10 µM, stronger effect = higher value
[14] = target: Beta-2 adrenergic receptor (Homo sapiens) (UniProt P07550); assay: agonist-induced loss of surface beta2AR – cell-based, FAP fluorogen, flow cytometry, validation set, pilot screen (AID 504459;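 active = percent response above 42, roughly 3 SD of non-fluorescent test compounds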;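 also: agonist-driven loss of surface beta2AR via internalization measured by FAP dye flow cytometry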); details: Am2.2-beta2AR cells, at 10 µM, stronger effect = higher value
[15] = target: AP-2 complex subunit beta (Homo sapiens) (UniProt P63010); assay: beta-arrestin/AP2 interaction blockers – biochemical, validation set, GST-AP2 beads, flow cytometry, pilot screen (AID 504541;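 active = inhibition above 54%, about 3 SD of non-fluorescent compounds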;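 also: AP2 carries R879A mutation and is captured from E. coli lysate; bead-bound FITC arrestin peptide fluorescence measuring arrestin peptide binding to AP2; 0% = DMSO wells and 100% = excess unlabeled arrestin peptide control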); details: FITC arrestin peptide, at 10 µM, stronger effect = higher value, AP2 beta2 appendage fragment, R879A mutant
[16] = cytosolic pH regulators acting via V-ATPase – S. cerevisiae, pHLuorin, HTS validation (AID 504600; in the data active = response above about 15%;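 also: plate controls were DMSO for no effect and reference compound for full effect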); details: V-ATPase proton transport, at 10 µM, stronger effect = higher value
[17] = test system: anti-desmoglein-3 scFv antibody binding to human DSG3; assay: blockers of pathogenic pemphigus antibody–desmoglein-3 binding – biochemical, validation compound set, bead-based, flow cytometry, pilot screen (AID 588368;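 active = binding below the plate cutoff, the plate median minus 3 SD, with a reading above zero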;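 also: signal is the median channel fluorescence of bead-bound GFP antibody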); details: Protein G beads, DSG3-Fc, scFv-GFP binding, at 10 µM, stronger effect = lower value
[18] = Nile Red efflux blockade in pump-expressing yeast – validation compound set, multiplex, phenotypic, pilot screen (AID 588506;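 active = efflux inhibition above 0.42, the validation set average plus 4 SD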;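 also: Nile Red retained in cells so higher fluorescence means more efflux inhibition; 0 = negative control wells and 1 = enniatin B 25 µM full block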); details: S. cerevisiae pump-expressing triplex, Nile Red efflux flow cytometry; at 10 µM; stronger effect = higher value; the pumps come from Candida albicans
[19] = target: ATP-binding cassette sub-family B member 6 (Homo sapiens) (UniProt Q9NP58); assay: blockers of ABCB6-driven porphyrin uptake – K562-ABCB6 cells, flow cytometry, validation set, pilot screen (AID 588550;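 active = inhibition above the screen-wide mean plus 3 SD, about 51%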;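 also: 0% = DMSO wells and 100% = benzethonium chloride 70 µM positive control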); details: K562-ABCB6 porphyrin accumulation, 1 h, at 10 µM, stronger effect = higher value
[20] = AML differentiation inducers, ER-HoxA9 marrow cells – cell-based, GFP/MAC1 double positive, flow cytometry, validation set, primary screen (AID 588685;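 active = differentiation response of at least 50%, scaled between solvent and reference control, from cells with both markers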;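 also: compound exposure lasts four days before antibody staining and flow analysis; 0% = DMSO wells and 100% = 5 µM fulvestrant positive control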); details: stronger effect = higher value, normalized: vehicle 0, fulvestrant 100
[21] = measured here: daughter cell gate
[22] = measured here: mother cell gate
[23] = measured here: daughter cell gate response
[24] = measured here: mother cell gate response

Chain of ATP-binding cassette sub-family B member 6 (Homo sapiens) (Q9NP58 whole entry, looked up): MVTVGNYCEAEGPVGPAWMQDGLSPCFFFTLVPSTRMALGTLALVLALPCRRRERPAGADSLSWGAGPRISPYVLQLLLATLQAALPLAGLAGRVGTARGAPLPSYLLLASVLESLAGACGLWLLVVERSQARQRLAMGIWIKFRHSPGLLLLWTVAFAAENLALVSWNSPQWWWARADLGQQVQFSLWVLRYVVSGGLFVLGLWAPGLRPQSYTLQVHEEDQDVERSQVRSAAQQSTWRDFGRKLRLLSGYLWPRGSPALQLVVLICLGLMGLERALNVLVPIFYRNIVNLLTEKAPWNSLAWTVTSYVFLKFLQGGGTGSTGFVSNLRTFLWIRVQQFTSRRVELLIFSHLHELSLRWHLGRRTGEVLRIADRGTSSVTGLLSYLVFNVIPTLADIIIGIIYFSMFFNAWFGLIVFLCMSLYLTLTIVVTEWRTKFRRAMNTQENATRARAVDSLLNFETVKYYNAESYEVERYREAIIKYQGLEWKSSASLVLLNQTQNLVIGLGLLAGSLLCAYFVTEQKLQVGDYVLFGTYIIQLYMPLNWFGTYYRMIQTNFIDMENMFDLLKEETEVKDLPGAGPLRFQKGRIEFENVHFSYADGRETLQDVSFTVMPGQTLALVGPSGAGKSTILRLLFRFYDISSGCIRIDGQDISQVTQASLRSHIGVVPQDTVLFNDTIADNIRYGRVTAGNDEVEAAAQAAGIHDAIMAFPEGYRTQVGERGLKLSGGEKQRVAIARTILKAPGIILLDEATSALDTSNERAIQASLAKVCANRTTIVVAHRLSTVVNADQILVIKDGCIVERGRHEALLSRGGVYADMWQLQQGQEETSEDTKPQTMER
Chain of Beta-adrenergic receptor kinase 1 (Homo sapiens) (P25098 whole entry, looked up): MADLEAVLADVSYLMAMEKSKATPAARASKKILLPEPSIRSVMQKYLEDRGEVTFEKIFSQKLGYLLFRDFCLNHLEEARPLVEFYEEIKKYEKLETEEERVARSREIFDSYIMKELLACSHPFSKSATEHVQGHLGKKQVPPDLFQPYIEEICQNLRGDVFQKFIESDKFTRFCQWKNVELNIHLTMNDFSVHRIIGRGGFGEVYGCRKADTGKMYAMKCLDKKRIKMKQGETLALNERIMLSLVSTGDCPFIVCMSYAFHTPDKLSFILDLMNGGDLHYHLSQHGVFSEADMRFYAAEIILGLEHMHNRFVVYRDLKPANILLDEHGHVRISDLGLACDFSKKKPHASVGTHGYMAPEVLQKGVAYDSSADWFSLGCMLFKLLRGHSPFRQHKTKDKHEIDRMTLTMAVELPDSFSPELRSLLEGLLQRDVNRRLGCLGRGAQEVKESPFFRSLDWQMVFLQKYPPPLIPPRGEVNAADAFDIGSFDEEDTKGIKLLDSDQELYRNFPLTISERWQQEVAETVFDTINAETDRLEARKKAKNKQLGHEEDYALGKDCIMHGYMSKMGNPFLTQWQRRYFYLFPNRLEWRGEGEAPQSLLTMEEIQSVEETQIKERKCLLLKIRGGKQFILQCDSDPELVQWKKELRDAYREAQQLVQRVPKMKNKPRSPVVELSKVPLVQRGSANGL
Chain of Beta-2 adrenergic receptor (Homo sapiens) (P07550 whole entry, looked up): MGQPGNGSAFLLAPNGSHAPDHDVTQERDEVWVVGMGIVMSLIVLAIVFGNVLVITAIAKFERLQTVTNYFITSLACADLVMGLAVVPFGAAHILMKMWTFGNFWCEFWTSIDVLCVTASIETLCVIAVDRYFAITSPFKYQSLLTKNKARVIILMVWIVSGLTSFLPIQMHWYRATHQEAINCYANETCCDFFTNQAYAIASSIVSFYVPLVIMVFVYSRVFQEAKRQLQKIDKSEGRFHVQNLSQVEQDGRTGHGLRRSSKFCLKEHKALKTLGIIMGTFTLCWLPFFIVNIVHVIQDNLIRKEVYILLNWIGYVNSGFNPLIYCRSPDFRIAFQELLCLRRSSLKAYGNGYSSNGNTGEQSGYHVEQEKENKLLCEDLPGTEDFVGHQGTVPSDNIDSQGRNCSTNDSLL
Chain of Integrin beta-1 (Homo sapiens) + Integrin alpha-4 (Homo sapiens) (P05556 whole entry, looked up): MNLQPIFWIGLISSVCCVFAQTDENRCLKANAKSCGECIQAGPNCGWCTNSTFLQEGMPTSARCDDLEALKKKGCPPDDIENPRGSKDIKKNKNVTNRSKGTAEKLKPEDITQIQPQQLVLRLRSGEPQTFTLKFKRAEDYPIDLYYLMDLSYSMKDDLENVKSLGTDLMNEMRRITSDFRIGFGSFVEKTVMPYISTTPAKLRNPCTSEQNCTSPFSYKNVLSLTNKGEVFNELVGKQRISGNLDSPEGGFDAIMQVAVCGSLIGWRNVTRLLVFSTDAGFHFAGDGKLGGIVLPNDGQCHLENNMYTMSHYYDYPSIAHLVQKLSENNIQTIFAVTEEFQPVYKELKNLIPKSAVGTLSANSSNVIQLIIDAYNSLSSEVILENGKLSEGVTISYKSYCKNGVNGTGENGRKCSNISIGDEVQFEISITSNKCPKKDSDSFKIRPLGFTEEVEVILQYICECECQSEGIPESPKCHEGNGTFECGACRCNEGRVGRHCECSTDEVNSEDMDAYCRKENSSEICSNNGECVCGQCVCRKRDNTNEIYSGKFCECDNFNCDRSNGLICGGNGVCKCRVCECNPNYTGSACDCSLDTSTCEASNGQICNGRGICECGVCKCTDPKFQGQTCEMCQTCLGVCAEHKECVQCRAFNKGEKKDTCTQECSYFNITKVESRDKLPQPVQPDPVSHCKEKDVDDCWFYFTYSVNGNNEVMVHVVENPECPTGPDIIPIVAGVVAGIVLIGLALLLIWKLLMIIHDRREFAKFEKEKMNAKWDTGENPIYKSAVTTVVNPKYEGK
Chain of Integrin beta-1 (Homo sapiens) + Integrin alpha-4 (Homo sapiens) (P13612 whole entry, looked up): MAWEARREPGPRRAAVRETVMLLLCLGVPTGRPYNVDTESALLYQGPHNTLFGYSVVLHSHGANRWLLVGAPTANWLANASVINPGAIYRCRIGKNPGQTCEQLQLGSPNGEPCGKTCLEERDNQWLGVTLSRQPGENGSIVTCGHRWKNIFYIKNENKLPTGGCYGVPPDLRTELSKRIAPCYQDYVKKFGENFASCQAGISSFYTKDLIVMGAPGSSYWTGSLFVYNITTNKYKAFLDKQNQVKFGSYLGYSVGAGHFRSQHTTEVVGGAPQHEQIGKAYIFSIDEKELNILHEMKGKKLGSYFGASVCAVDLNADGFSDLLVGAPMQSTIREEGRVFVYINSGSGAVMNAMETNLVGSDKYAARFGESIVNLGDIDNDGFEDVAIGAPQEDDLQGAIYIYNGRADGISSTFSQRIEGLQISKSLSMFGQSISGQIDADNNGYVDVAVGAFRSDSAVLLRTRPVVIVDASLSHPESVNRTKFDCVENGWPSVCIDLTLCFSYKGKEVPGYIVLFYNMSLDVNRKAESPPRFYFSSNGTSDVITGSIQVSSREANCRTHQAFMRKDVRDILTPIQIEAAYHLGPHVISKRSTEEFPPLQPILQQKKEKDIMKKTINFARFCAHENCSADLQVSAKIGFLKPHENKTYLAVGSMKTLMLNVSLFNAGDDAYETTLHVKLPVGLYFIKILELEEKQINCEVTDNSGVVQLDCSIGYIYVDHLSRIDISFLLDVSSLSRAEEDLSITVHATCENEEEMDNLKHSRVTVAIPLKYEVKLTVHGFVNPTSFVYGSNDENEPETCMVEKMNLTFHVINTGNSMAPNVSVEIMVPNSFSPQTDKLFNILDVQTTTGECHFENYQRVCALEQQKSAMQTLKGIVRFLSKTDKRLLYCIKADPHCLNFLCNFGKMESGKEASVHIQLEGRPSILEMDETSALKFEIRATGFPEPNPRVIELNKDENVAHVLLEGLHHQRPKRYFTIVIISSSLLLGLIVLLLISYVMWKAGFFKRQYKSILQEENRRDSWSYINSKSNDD
Chain of AP-2 complex subunit beta (Homo sapiens) (P63010 whole entry, looked up, the tested form may be a part, one chain of several): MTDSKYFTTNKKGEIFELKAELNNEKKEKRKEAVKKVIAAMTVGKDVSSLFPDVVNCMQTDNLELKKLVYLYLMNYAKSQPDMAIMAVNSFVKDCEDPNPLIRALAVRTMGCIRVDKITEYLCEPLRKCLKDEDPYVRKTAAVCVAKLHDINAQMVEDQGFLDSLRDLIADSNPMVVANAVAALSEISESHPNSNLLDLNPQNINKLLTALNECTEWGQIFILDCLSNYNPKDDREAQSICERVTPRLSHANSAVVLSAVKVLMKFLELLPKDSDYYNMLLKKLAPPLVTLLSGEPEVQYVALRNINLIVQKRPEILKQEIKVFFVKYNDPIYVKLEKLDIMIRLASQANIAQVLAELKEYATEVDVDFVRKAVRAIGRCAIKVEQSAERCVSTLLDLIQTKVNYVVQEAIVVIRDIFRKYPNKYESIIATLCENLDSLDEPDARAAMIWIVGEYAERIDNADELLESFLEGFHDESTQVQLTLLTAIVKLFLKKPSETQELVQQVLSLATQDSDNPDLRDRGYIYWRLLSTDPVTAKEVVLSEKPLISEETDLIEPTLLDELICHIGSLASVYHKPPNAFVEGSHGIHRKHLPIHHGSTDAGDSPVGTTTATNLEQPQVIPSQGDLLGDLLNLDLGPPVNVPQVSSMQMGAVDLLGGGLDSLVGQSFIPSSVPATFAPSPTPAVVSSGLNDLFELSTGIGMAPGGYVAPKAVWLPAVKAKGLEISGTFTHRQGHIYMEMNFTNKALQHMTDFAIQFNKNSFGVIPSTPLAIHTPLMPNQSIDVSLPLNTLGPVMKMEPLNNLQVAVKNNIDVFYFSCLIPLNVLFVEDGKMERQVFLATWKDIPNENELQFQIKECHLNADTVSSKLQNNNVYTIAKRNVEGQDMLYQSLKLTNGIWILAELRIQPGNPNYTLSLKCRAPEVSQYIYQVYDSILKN

O=C(O)Cc1ccc(-c2ccccc2)cc1
103%: GFP response, % of DMSO [9, 22]
114%: GFP response relative to DMSO [7, 24]
93.3%: GFP response vs DMSO [6, 21]
95.9%: GFP response vs DMSO [6, 22]
91.5%: GFP response, % of DMSO [9, 21]
116%: GFP response relative to DMSO [7, 23]
active: GFP response vs DMSO [4] 196%
inactive: percent of DMSO control GFP [1] 89.4% | GFP response vs DMSO [2] 96.3% | percent response of DMSO control [3] 65.4% | GFP response, % of DMSO [5] 76.9% | GFP response vs DMSO [6] 96.5% | GFP response relative to DMSO [7] 115% | GFP response vs DMSO [8] 102% | GFP response, % of DMSO [9] 102% | vesicle binding response [10] 5570% | inhibition [11] 2.3% | superoxide response (% of plate) [12] 118% | aptamer binding inhibition [13] 3% | response [14] 2.38% | inhibition [15] 22.4% | response [16] -1.1% | binding (% of control) [17] 99.5% | efflux inhibition (fraction of control) [18] -0.42 | inhibition [19] 8% | differentiation response [20] -24.8%
65.8%: double positive events [10]

CC(=O)[C@H]1CC[C@H]2[C@@H]3CCC4=CC(=O)CC[C@]4(C)[C@H]3CC[C@]12C
96.4%: GFP response, % of DMSO [9, 21]
inactive: percent of DMSO control GFP [1] 100% | GFP response vs DMSO [2] 108% | percent response of DMSO control [3] 98.6% | GFP response vs DMSO [4] 94.8% | GFP response, % of DMSO [5] 104% | GFP response vs DMSO [6] 99.9% | GFP response relative to DMSO [7] 100% | GFP response vs DMSO [8] 99.5% | GFP response, % of DMSO [9] 97.8% | vesicle binding response [10] 119% | inhibition [11] 21.7% | superoxide response (% of plate) [12] 136% | aptamer binding inhibition [13] 5% | response [14] -14.3% | inhibition [15] -3.41% | response [16] 5.39% | binding (% of control) [17] 99.6% | efflux inhibition (fraction of control) [18] 0.275 | inhibition [19] 0% | differentiation response [20] -1.65%
101%: GFP response relative to DMSO [7, 24]
64%: double positive events [10]
99.3%: GFP response vs DMSO [6, 21]
98%: GFP response, % of DMSO [9, 22]
97.9%: GFP response relative to DMSO [7, 23]
100%: GFP response vs DMSO [6, 22]

COc1ccc(-c2noc(-c3ccccc3-c3ccccc3)n2)cc1
96.8%: GFP response vs DMSO [6, 22] | GFP response, % of DMSO [9, 22]
inactive: percent of DMSO control GFP [1] 91.1% | percent response of DMSO control [3] 114% | GFP response vs DMSO [4] 81.4% | GFP response, % of DMSO [5] 86.3% | GFP response vs DMSO [6] 95.6% | GFP response relative to DMSO [7] 95.7% | GFP response vs DMSO [8] 107% | GFP response, % of DMSO [9] 97.3% | vesicle binding response [10] 138% | inhibition [11] -15.8% | superoxide response (% of plate) [12] 94.3% | aptamer binding inhibition [13] 8% | response [14] 3.77% | inhibition [15] 19.4% | response [16] -3.56% | binding (% of control) [17] 100% | efflux inhibition (fraction of control) [18] 0.19 | inhibition [19] 6% | differentiation response [20] -1.64%
56.5%: double positive events [10]
active: GFP response vs DMSO [2] 142%
97.3%: GFP response relative to DMSO [7, 24]
95.9%: GFP response relative to DMSO [7, 23]
97.4%: GFP response, % of DMSO [9, 21]
92.9%: GFP response vs DMSO [6, 21]
